For some assays here: Entries with a potency or affinity are not part of this list. Calls of active or inactive are those of the source.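 How the source made its calls, unless noted: active means calcium signal ratio cut to more than 3 SD under the fully stimulated control mean yet still positive, in both repeats and the primary screen; inactive means the rest.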
Key:
[1] = test system: TRPC4 beta (transient receptor potential cation channel C4), mouse; assay: activators of mouse TRPC4 channel, confirmation, cell-based, Fluo4 calcium, HEK293 TRPC4beta/mu-opioid, duplicates, 10 µM (AID 2426;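 active means fluorescence ratio normalized to control raised more than 50% in primary screen plus both repeat runs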;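 on activation: percent rise of integrated ratio over buffer wells lacking compound which define 0%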); settings: Fluo4 calcium fluorescence, at 10 µM; hits give high values
[2] = test system: transient receptor potential cation channel C4 beta (TRPC4), mouse; assay: activators of mouse TRPC4 channel, confirmation, cell-based, second round, Fluo4, HEK293 TRPC4beta/mu-opioid, 1 µM (AID 2461;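 active means primary screen active and over 50% activation in each of two duplicate runs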;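 on activation: 0% = wells without test compound as baseline of integrated fluorescence ratio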); settings: Fluo4 calcium fluorescence, at 1 µM; hits give high values
[3] = test system: TRPC4 (transient receptor potential cation channel C4 beta), mouse; assay: positive allosteric modulators of mouse TRPC4, confirmation, cell-based, second round, Fluo-4, HEK293 TRPC4beta/mu-opioid, 1 µM (AID 2554;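 active means primary screen hit whose fluorescence ratio, in both repeats, exceeds the weak agonist control mean by 3 SD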); settings: DAMGO EC20, Fluo-4 calcium flux, at 1 µM; hits give high values
[4] = test system: TRPC4 beta (transient receptor potential cation channel C4), mouse; assay: positive allosteric modulators of mouse TRPC4, confirmation, cell-based, Fluo-4, HEK293 TRPC4beta/mu-opioid (AID 2555;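 active means primary screen hit whose calcium fluorescence ratio, in both repeats, exceeds the weak agonist control mean by 3 SD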); settings: DAMGO EC20, Fluo-4 calcium flux, at 10 µM; hits give high values
[5] = biological target: Short transient receptor potential channel 4 (Mus musculus) (UniProt Q9QUQ5); assay: inhibitors of mouse TRPC4 channel, confirmation, cell-based, Fluo4, HEK293 TRPC4beta/mu-opioid (AID 2636;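 active means calcium signal cut by more than 3 SD below the full-agonist control yet still positive, in both repeats and the earlier primary screen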); settings: DAMGO, Fluo4 calcium flux, at 10 µM; hits give high values
Chain of Short transient receptor potential channel 4 (Mus musculus) (Q9QUQ5 whole entry, looked up): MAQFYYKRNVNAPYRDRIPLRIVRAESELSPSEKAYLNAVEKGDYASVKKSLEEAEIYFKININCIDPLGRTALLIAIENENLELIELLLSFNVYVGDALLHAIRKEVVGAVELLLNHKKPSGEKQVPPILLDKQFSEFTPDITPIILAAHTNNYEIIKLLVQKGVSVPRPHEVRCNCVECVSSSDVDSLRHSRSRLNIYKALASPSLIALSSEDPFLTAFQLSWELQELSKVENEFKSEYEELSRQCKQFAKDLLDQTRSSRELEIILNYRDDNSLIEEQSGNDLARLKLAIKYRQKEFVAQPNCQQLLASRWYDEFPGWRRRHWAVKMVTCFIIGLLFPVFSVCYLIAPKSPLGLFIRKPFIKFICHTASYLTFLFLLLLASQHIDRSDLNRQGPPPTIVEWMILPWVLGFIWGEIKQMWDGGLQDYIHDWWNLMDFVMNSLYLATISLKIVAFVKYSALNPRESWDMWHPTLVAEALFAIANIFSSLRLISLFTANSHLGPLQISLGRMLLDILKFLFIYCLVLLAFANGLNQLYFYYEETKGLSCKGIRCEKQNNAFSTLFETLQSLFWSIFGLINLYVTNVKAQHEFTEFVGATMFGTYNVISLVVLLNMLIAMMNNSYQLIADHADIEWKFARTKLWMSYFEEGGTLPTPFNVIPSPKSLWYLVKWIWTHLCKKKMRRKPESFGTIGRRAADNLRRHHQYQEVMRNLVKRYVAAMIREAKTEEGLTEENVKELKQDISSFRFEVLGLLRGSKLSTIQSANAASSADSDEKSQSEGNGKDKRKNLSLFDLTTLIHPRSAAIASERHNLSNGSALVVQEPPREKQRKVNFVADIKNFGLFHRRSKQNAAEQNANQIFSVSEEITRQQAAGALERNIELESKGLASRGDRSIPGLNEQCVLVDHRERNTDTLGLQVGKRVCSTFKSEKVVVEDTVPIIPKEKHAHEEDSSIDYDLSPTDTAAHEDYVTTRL

[6] = biological target: Short transient receptor potential channel 4 (Mus musculus) (UniProt Q9QUQ5); assay: inhibitors of mouse TRPC4 channel, confirmation, cell-based, second round, Fluo4, HEK293 TRPC4beta/mu-opioid, 1 µM (AID 2637); settings: Fluo4 calcium flux, DAMGO, at 1 µM; hits give high values
[7] = biological target: Short transient receptor potential channel 4 (Mus musculus) (UniProt Q9QUQ5); assay: TRPC4 positive allosteric modulators, dose response, cell-based, HEK293 TRPC4/mu-opioid, Fluo-4 calcium, EC20 DAMGO (AID 434941;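 active means earlier screen potentiator hit that boosts the TRPC4 ion channel at some dose, with a dose response; inactive means no potentiation, no dose response, or not a prior hit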;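 further: calcium entry triggered by an EC20 dose of DAMGO at the co-expressed mu-opioid receptor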)
[8] = biological target: Short transient receptor potential channel 4 (Mus musculus) (UniProt Q9QUQ5); assay: mouse TRPC4 channel inhibitors, dose response, cell-based, HEK293 TRPC4/mu-opioid, Fluo-4 calcium (AID 434942;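 active means primary screen inhibitor hit that blocks the TRPC4 channel at some tested dose, yielding a dose curve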)
[9] = biological target: Short transient receptor potential channel 6 (Mus musculus) (UniProt Q61143); assay: inhibition of mouse TRPC6 channel, confirmation, selectivity assay for TRPC4 inhibitor project, cell-based, HEK293, membrane potential dye, duplicate (AID 434948;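 active means active in primary screen and both duplicates, each dropping signal beyond three positive-control SD with fluorescence still positive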); settings: HEK293 TRPC6, membrane potential dye fluorescence, at 10 µM, stimulated with maximal-effect acetylcholine; hits give high values
Chain of Short transient receptor potential channel 6 (Mus musculus) (Q61143 whole entry, looked up): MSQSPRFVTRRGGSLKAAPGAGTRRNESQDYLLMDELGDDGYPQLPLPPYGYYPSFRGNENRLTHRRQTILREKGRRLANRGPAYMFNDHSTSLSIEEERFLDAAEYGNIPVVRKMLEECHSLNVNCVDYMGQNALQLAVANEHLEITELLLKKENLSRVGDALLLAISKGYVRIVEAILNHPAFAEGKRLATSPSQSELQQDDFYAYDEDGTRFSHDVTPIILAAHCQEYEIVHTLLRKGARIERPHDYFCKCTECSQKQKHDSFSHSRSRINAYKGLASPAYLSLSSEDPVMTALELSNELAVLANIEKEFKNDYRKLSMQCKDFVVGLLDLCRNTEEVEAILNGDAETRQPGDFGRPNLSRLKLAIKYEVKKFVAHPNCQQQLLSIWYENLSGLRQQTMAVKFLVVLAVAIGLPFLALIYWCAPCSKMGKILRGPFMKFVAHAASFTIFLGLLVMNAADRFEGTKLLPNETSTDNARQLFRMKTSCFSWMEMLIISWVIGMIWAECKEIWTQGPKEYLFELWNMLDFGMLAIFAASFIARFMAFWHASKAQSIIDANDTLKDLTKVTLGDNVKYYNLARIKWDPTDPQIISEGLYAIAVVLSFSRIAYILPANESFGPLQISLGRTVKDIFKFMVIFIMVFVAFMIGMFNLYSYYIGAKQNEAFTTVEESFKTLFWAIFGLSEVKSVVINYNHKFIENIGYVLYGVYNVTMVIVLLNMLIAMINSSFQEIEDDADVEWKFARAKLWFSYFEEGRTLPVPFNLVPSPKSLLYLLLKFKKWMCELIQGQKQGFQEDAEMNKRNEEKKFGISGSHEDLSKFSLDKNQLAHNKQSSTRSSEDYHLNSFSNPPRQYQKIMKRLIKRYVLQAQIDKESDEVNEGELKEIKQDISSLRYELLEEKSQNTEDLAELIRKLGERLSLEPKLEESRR

[10] = biological target: Short transient receptor potential channel 6 (Mus musculus) (UniProt Q61143); assay: activation of mouse TRPC6 channel, confirmation, selectivity assay for TRPC4 activator project, cell-based, HEK293, membrane potential dye, duplicate (AID 434950;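 active means membrane potential signal rise above negative control mean plus 3 SD in both duplicates, also active in the earlier TRPC4 screen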;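 on activation: 0% = buffer only wells and 100% = acetylcholine maximal-effect wells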); settings: HEK293 TRPC6, membrane potential fluorescence, at 10 µM; hits give high values
[11] = biological target: Short transient receptor potential channel 6 (Mus musculus) (UniProt Q61143); assay: TRPC6 potentiation by TRPC4 potentiator hits, confirmation, selectivity assay for TRPC4 potentiator project, HEK293 cells, membrane potential dye, duplicate (AID 434952;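 active means compound raising the membrane signal above positive-control mean plus 3 SD in both repeats, and a primary screen hit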); settings: HEK293 TRPC6, membrane potential dye fluorescence, at 10 µM, maximal acetylcholine added after compound; hits give high values
[12] = biological target: Short transient receptor potential channel 4 (Mus musculus) (UniProt Q9QUQ5); assay: calcium flux activators in TRPC4/5HT1a cells, counter-screen for TRPC4 activator project, cell-based, second counter screen, HEK293 TRPC4/5HT1a, Fluo-4 (AID 434977;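 active means calcium signal rise above buffer-control mean plus 5 SD in both duplicates, and also a hit in the primary screen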;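 on activation: plate controls were assay buffer for no effect and maximal serotonin response for full effect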); settings: Fluo-4 calcium flux, at 10 µM; hits give high values
[13] = calcium flux inhibitors in TRPC4/5HT1a cells, confirmation, counter-screen for TRPC4 inhibitor project, cell-based, second counter screen, HEK293 TRPC4/5HT1a, Fluo-4 (AID 434978;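 active means primary screen active whose calcium signal fell more than 3 SD beyond the full-serotonin control mean in both duplicate plates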;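 further: serotonin given first at submaximal then at maximal dose after compound preincubation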); settings: Fluo-4 calcium flux, at 10 µM, serotonin added to trigger calcium flux; hits give high values
[14] = test system: TRPC4 (mouse), co-expressed with 5HT1a in HEK293; assay: calcium flux potentiators in TRPC4/5HT1a cells, confirmation, counter-screen for TRPC4 potentiator project, cell-based, second counter screen, HEK293 TRPC4/5HT1a, Fluo-4 (AID 434979;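 active means signal rise over 3 SD above mean of control wells given weak agonist, in both repeats and first screen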); settings: Fluo-4 calcium flux, at 10 µM, serotonin added at its EC20 dose; hits give high values
[15] = calcium flux activation in mu-opioid HEK293 cells, confirmation, counter-screen for TRPC4 activator project, cell-based, HEK293 mu-opioid receptor line (AID 449723;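 active means hit in primary screen, with calcium signal over 5 SD above buffer well mean in both duplicates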;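 further: counter screen cells carry the mu-opioid receptor alone and lack TRPC4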); settings: Fluo-4 calcium fluorescence, at 10 µM; hits give high values
[16] = calcium flux enhancement in mu-opioid HEK293 cells, confirmation, counter-screen for TRPC4 allosteric potentiator project, cell-based, HEK293 mu-opioid receptor line (AID 449724;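 active means calcium signal rise more than 3 SD above the low-dose agonist control mean, in both duplicate plates and the primary screen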); settings: Fluo-4 calcium flux, at 10 µM, compound added before EC20 DAMGO stimulus; hits give high values

Measured: activation

COc1ccc(C(CNC(=O)c2cccc(Br)c2)N2CCCC2)cc1 (centres undefined)
active: [10] 61.5%
inactive: all other assays above

Cc1ccn(CC(=O)NC2CCCN(Cc3ccc(CC(C)C)cc3)C2)n1 (centres undefined)
active: [1] 170% | [10] 61% | [12] 50.5%
inactive: all other assays above

COc1ccc(C(CNC(=O)Cc2cccs2)N(C)C)cc1 (centres undefined)
active: [1] 102% | [2] 103% | [10] 36.5%
inactive: all other assays above

CC(C)C1CC(CCNCc2ccc(N(C)C)cc2)(c2ccccc2)CCO1 (centres undefined)
active: [1] 185% | [10] 29% | [12] 31.2%
inactive: all other assays above

CCOC(=O)C1(Cc2cccc(F)c2)CCN(Cc2cnn(CC)c2)CC1
active: [1] 118% | [2] 92% | [10] 51.5%
inactive: all other assays above

COc1ccc(-c2nn(-c3ccccc3C)cc2CNCc2cccnc2)cc1F
active: [1] 128% | [10] 33%
inactive: all other assays above

COc1cccc(CN2CCNC(=O)C2CC(=O)N(C)CCc2ccccn2)c1OC (centres undefined)
active: [1] 138% | [12] 52.1%
inactive: all other assays above

CC12CCCCN1CCCc1c2[nH]c2ccccc12 (centres undefined)
active: [10] 35% | [12] 8.77%
inactive: all other assays above

COC(=O)C1CCN(Cc2cn(-c3ccccc3)nc2-c2ccc3c(c2)OCO3)CC1
active: [10] 45%
inactive: all other assays above

CCN1CCN(c2ncnc3sc(C)c(-c4ccccc4)c23)CC1
active: [1] 107%
inactive: all other assays above

N=c1n(Cc2ccccc2)c2ccccc2n1CC(O)COc1ccccc1 (centres undefined)
active: [10] 54%
inactive: all other assays above

CCn1c(N2CCN(S(=O)(=O)CC)CC2)nc2ccccc21
active: [1] 96% | [12] 19.2%
inactive: all other assays above

CCN1CCCC1CNS(=O)(=O)c1c(C)cc(C)cc1C (centres undefined)
active: [1] 95% | [10] 61.5% | [12] 20.3%
inactive: all other assays above

O=C(NCCc1cnc[nH]1)c1ccc(-c2ccccc2)cc1
active: [1] 109% | [10] 59% | [12] 17.5%
inactive: all other assays above

O=C(NCCNC1CCC(c2ccccc2)CC1)c1cccs1 (centres undefined)
active: [1] 169% | [2] 95% | [10] 66% | [12] 103%
inactive: all other assays above

CCOc1ccc(CN2CCNC(=O)C2CC(=O)NCCc2ccccn2)cc1 (centres undefined)
active: [1] 145% | [12] 49%
inactive: all other assays above

CC(C)n1cnc2c(N(C)c3ccccc3)nc(N(CCN(C)C)Cc3ccccc3)nc21
active: [10] 31%
inactive: all other assays above

CN(C)c1ccc(-c2sc(Nc3ccccc3)n[n+]2-c2ccc(F)cc2)cc1
active: [1] 406% | [10] 45% | [12] 10.7% | [15] 274%
inactive: all other assays above

O=c1c(Cc2ccc(F)cc2)c(O)ccn1CCc1cnc[nH]1
active: [1] 112% | [12] 29%
inactive: all other assays above

CN(C)CCCN(C(=O)c1ccc(S(=O)(=O)N2CCc3ccccc3C2)cc1)c1nc2c(F)cc(F)cc2s1
active: [1] 73%
inactive: all other assays above

Cc1noc(C)c1CCC(=O)NC1CCCN(Cc2ccc(CC(C)C)cc2)C1 (centres undefined)
active: [1] 75% | [10] 46% | [12] 20.6%
inactive: all other assays above

O=C(CCCCn1c(=O)[nH]c2ccccc2c1=O)NC1CCN(Cc2ccccc2)CC1
active: [10] 35%
inactive: all other assays above

O=C(NC1CCCN(Cc2ccc(Cl)cc2)C1)C1CCC1 (centres undefined)
active: [1] 120% | [2] 58% | [10] 47.5% | [12] 39.7%
inactive: all other assays above

CC1CN(C)C(C)c2c1oc1ccc(N)cc21 (centres undefined)
active: [1] 226% | [2] 73%
inactive: all other assays above

COC(=O)NCC(c1ccc2c(c1)OCO2)N1CCN(c2ccc(OC)cc2)CC1 (centres undefined)
active: [1] 85%
inactive: all other assays above

Cc1cccn2c(CNCCc3ccccn3)c(C(=O)N3CCOCC3)nc12
active: [1] 184% | [2] 55% | [10] 46.5% | [12] 57.2%
inactive: all other assays above

CN(C)CCCN(C(=O)c1ccc(Cl)s1)c1nc2cc3c(cc2s1)OCO3
active: [1] 63%
inactive: all other assays above

O=S(=O)(NCCc1csc(-c2ccccc2)n1)c1cccnc1
active: [1] 93% | [10] 59% | [12] 26.7%
inactive: all other assays above

COc1ccc(Cl)cc1C(=O)Nc1ccccc1N1CCN(C)CC1
active: [1] 120% | [12] 16%
inactive: all other assays above
